# Test results from PubChem BioAssay AID504727 (Broad Institute, 2011).
# Active and inactive are the calls of the source.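 Rule for the calls: active = fitted half-maximal concentration AC50 at or below ten times the highest valid tested dose, with signal falling as DNA is displaced (actives reach about 34 µM in these data); inconclusive = flat fit at moderate signal loss, or poor fit quality; inactive = the rest, including signal rising instead of falling.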
# Assay: acridine orange-DNA binding displacement – biochemical, fluorescence polarization, cherry-picked samples, set 2, artefact control for KSHV LANA DNA-binding inhibitor project, dose response (AID 504727)
# Details: series mostly up to 35 µM
row,SMILES,AC50
1,CCN(CC)CCN1C(=O)c2cccc3cc(N)cc(c23)C1=O,17 µM (active)
2,COc1ccccc1C(=O)NCC(=O)OCC(=O)N(CC(C)C)c1c(N)n(Cc2ccccc2)c(=O)[nH]c1=O,inactive
3,CCN(CC)C(=S)SC1CCCCN(C(=O)c2ccccc2)C1=O (stereo not drawn),inactive
4,O=C(OCCN1C(=O)c2cccc3c(N4CCOCC4)ccc(c23)C1=O)c1ccc(Cl)cc1,18.5 µM (active)
5,O=C(Cn1ncc(N2CCCC2)c(Cl)c1=O)c1ccc(Cl)cc1,inactive
6,Cn1cc(C(=O)c2ccc(Cl)cc2Cl)cc1C(=O)N/N=C(\N)COc1ccccc1,inactive
7,O=C(CCN1C(=O)/C(=C/c2ccco2)SC1=S)Nc1ccc(C(=O)O)c(O)c1,inactive
8,CC(OC(=O)CCN1C(=O)C2CC=CCC2C1=O)C(=O)Nc1ccc(F)cc1 (stereo not drawn),inactive
9,Cn1c2ccccc2c2cnn(CC(=O)Nc3cccc(F)c3)c(=O)c21,inactive
10,CN1CCc2c(sc(NC(=O)c3ccc4ccccc4c3)c2C(N)=O)C1,inactive
11,COC(=O)C1CCN(C(=O)COC(=O)Cc2c[nH]c3ccccc23)CC1,inactive
12,N#C/C(=C\c1ccc(-c2ccccc2[N+](=O)[O-])o1)C(N)=O,inactive
13,O=C(c1cnn2c(-c3ccccc3)cc(-c3ccccc3)nc12)N1CCN(Cc2ccccc2)CC1,inactive
14,N=C1/C(=C\c2ccc(Br)o2)C(=O)N=C2SC(CC(=O)N3CCOCC3)=NN12,inactive
15,O=c1ccc2c(-c3ccccc3S(=O)(=O)O)c3ccc(O)c(O)c3oc-2c1O,inactive
16,CCSc1nnc(Cc2cc(=O)[nH]c(=O)[nH]2)n1-c1ccc(F)cc1,inactive
17,O=C(Nc1ccc2c(c1)OCO2)N1CCCc2ccccc21,inactive
18,COc1cccc(NC(=S)N2CCN(C(c3ccccc3)c3ccccc3)CC2)c1,inactive
19,O=C(c1cccc(S(=O)(=O)NCc2ccccc2)c1)N1CCN(c2ccccc2Cl)CC1,inactive

row,SMILES,AC50
1,O=C(Nc1cc(Cl)ccc1-n1cncn1)c1cccs1,inactive
2,CC(/C=C1\SC(=S)N(CCCC(=O)Nc2ccc(C(=O)O)cc2)C1=O)=C\c1ccccc1,inactive
3,O=C1c2cccc3c(N4CCCCC4)ccc(c23)C(=O)N1c1cccc(O)c1,inactive
4,CC(C)[C@H](NC(=O)c1ccccc1F)C(=O)NC1CCCCCCC1,inactive
5,O=C(O)/C=C/C(=O)Nc1ccc(Cc2ccc(NC(=O)/C=C/C(=O)O)cc2)cc1,inactive
6,COc1ccc(C2c3ccc(O)cc3Oc3ncn(CCCO)c(=N)c32)cc1OC (stereo not drawn),inactive
7,Cc1nnc(NC(=O)CN2C(=O)NC3(CCCC3)C2=O)s1,inactive
8,CCOc1ccc2noc3c2c1C(=O)c1ccccc1-3,0.728 µM (active)
9,COCCCNc1c2c3c(cccc3[nH]c1=O)C(=O)c1ccccc1-2,0.63 µM (active)
10,O=C(O)CC1(CC(=O)NCc2ccncc2)CCCCC1,inactive
11,Cc1nc2c(=O)[nH]c(=S)[nH]c2[nH]c1=O,inactive
12,CCCc1nc(NCc2ccccn2)c2nnn(Cc3ccccc3F)c2n1,inactive
13,C=CC[C@@H](CC(=O)N(CCO)Cc1ccccc1)C(=O)NC[C@H](OC(=O)[C@@H](CC=C)CC(=O)OC(C)(C)C)c1ccccc1,inactive
14,CC(C)=C[C@@H]1C[C@H](C)[C@H]2CC[C@H](C)c3c(O[C@@H]4O[C@@H](C)[C@@H](O)[C@@H](O)[C@@H]4O)c(O)c(C)c1c32,inactive
15,CC(=O)N/C(=C/c1ccc(OS(=O)(=O)c2ccc(C)cc2)cc1)C(=O)Nc1ccc(C(=O)O)cc1,inactive
16,COc1ccc2c3c(cccc13)C(=O)CC2,6.92 µM (active)
17,C/C(=N\NC(=O)CCc1c(C)n[nH]c1C)c1ccc([N+](=O)[O-])cc1,inactive
18,CC(C)CC(=O)Nc1nnc(CSCc2ccc(F)cc2)s1,inactive
19,Cc1cc(C)n2nc(C(=O)OC(C)C(=O)c3cc(C)c(C)cc3C)nc2n1 (stereo not drawn),inactive
